# Measurements published in PMC12136788.
# The full ranking holds about 24,000 sequences; the median of “enrichment r” is about 0.99, and the highest 2% start at about 3.7. The list comes from a sample in which the highest values are over-represented; it also holds similar and randomly drawn sequences.
# T1: UNK ZnF1-3 (human, UniProt Q9C0B0 31-174)
# T1 sequence: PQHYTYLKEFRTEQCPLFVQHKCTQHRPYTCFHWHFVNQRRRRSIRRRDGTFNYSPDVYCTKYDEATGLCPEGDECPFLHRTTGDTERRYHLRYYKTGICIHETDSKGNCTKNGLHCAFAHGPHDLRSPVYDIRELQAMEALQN
# B1: chr1:225611761:225611762:-_ENSG00000143815_ENST00000272163|hu_mus|hu_hu_hu_mus_True|1_18 (ssRNA)
# RNA: GGGAGUUCUACAGUCCGACGAUCCCAGGCCAUCGGCCUCUGACCACUUCACCCUCAACAAACUUCCUACUUGGCAUUUUCUAAAAUUAGUCUGGCCGCGCUCCGGCGGGAACUCCAGACGGCUCCCGACAGUCACCCGCACAGCAACAGAGGAUUGAGCAUCA
# B2: chr1:247070963:247070964:-_ENSG00000153207_ENST00000391829|hu_mus|motif|central (ssRNA)
# RNA: GGGAGUUCUACAGUCCGACGAUCCUGAUUUGUCCUGUUGAUGUAACUCAGAGUAGAAAUGGCUACUCCCAAUGGGCUUACGGACUGGAAGCACAGGUGGCGCCCCUCUCUCAUCACUCUCUCUCUGAUGUGUGGUACUUCAGCCAACAGAGGAUUGAGCAUCA
# B3: chr11:97025304:97025305:-_ENSMUSG00000001440_ENSMUST00000001479|mus_hu|FALSE|FALSE (ssRNA)
# RNA: GGGAGUUCUACAGUCCGACGAUCAGCUACUACUCCAUCUGUGUGAUCCUCAUCUCCAGCAAUGUGGUCAAUGAAAGACAGAAUAAAUUCUACUCUGGGUUGUACCAGCAUCACAUCCGGGUGUACGUUCUCCUGAUCCCCCUUCAACAGAGGAUUGAGCAUCA
# B4: chr2:25965407:25965408:-_ENSG00000143970_ENST00000336112|hu_hu|motif|central (ssRNA)
# RNA: GGGAGUUCUACAGUCCGACGAUCCUGUGCUGCCUGAAUUAAAUCUCUGGCUAGGGUCUUUUCAUCAAAUGUUUGGCCUCGGGUGAACAGGUAAUUCUCCUUACUUAAAGUGGUUUGCUCAUUCAAUGGUAUCUCAGCCUUCACCAACAGAGGAUUGAGCAUCA
# B5: chr7:140404665:140404666:+_ENSG00000090266_ENST00000247866|hu_hu|hu_hu_hu_mus_False|8_88 (ssRNA)
# RNA: GGGAGUUCUACAGUCCGACGAUCUGCUCCUACUCGUCCAGAGAGUUUACACCUUCAGUCCUCGUCAUCAGGAGGGAUUCCCAGUUCUUCAUCUGUCCACUGUGAAGGAUCUGGAUAUGAAAAGUGACCCAGCACCUCAUCCGACAACAGAGGAUUGAGCAUCA
# B6: chr18:67804014:67804015:+_ENSMUSG00000024537_ENSMUST00000025418|mus_mus|motif|central (ssRNA)
# RNA: GGGAGUUCUACAGUCCGACGAUCGCAAUCAGUAUAGAAAUAACCAAUCUUACACAUGUUCAGUGUAGAAAUAAUCAGAUCGGUUGCAAGCUGGCCAACAUUUCCAACGGAUACUGCUGGCAUCAGGAGUGUAAAGUUCGUUAGCAACAGAGGAUUGAGCAUCA
# Molecular target: T1, UNK ZnF1-3
# Assay: nsRBNS (natural sequence RNA bind-n-seq); RBNS binding buffer (assumed for nsRBNS): 25 mM Tris pH 7.5, 150 mM KCl, 3 mM MgCl2, 0.01% Triton X-100, 500 ug/ml BSA, 20 U/ml SUPERase-In, 4 C; UNK is unkempt and MSI1 is Musashi-1; names of the RNAs are library labels; protein concentration not given here; high values mean tight binding
row,Binder,binding signal [enrichment R]
1,B1,1.37
2,B2,1.02
3,B3,1.13
4,B4,0.753
5,B5,1.36
6,B6,0.794
